# High-throughput results from PubChem.
# Shown are actives, neighbours in structure and some others; about 3.7% of the full set was active somewhere.
# VDR inh: blocks the human vitamin D receptor; AID 504847; 0.93% of 400,000 active; VDR-SRC2-3 peptide fluorescence polarization, 2 h; Potency, µM, inactives show max response, negative = inhibition, hits mostly inhibitors; also: potency is read from the fitted curve at half-maximal effect; % is scaled to controls: 0 for no effect and ±100 for the full control effect
#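 After 23 nl compound addition and a short centrifugation, plates sat for 2 hours at ambient temperature; polarization of fluorescence then indicated loss of VDR binding to peptide SRC2-3.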
# FEN1 inh: human FEN1 inhibition; P39748; Recombinant FEN1 flap cleavage, fluorescence, 15 min; Potency, µM (highest dose often 114 µM), without a hit: at the highest dose activity change, negative = inhibition, hits mostly inhibitors; 0.35% of 390,000 active; AID 588795; also: potency is read from the fitted curve at half-maximal effect; % is scaled to controls: 0 for no effect and ±100 for the full control effect; nearly all actives have a fitted effect of over 65% in size
#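 Recombinant FEN1 (10 nM) was preincubated with pin-transferred compounds for 15 min at room temperature, then flap DNA substrate (50 nM final) was added. Plates were read at 0 and 15 min, and normalized concentration–response data were fitted to a four-parameter Hill equation.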
# WRN inhibitor: blocks human WRN helicase; Q14191; WRN helicase unwinding, fluorescent forked duplex, kinetic; Potency, µM (titrated, usually from 114 µM), for the others: at the highest dose activity change, negative = inhibition, usual class: inhibitors; 0.46% of 360,000 active; also: potency is read from the fitted curve at half-maximal effect; % is scaled to controls: 0 for no effect and ±100 for the full control effect; nearly all actives have a fitted effect of over 55% in size
#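 Screening of the MLSMR collection measured strand separation of a quenched forked DNA duplex (100 nM) by 20 nM WRN with 2 mM ATP, all final. Compounds were preincubated with enzyme 15 min at room temperature.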
# PLK1 PBD inh: inhibitors of human PLK1 polo-box domain binding. 2.8% of 360,000 active. AID 720504. P53350. Potency, µM, for the others: max response, negative = inhibition, hits mostly inhibitors. Plk1 PBD binding of FITC phosphopeptide, fluorescence polarization; also: potency is read from the fitted curve at half-maximal effect; series mostly up to about 57 µM; % is scaled to controls: 0 for no effect and ±100 for the full control effect; nearly all actives have a fitted effect of over 65% in size
# PI5P4Ka inh: PI5P4K alpha (human) kinase inhibition. AID 652105. PI5P4Kalpha enzyme, ADP-Glo luminescence, 60 min; active compounds read low. max response, %. 1.2% of 330,000 active; active = max response of -50% or lower; inconclusive = between -30% and -50%; inactive = -30% or higher; also: value at the top dose of about 77 µM; % is scaled to controls: 0 for no effect and ±100 for the full control effect
# Target sequence (P48426 whole entry, looked up): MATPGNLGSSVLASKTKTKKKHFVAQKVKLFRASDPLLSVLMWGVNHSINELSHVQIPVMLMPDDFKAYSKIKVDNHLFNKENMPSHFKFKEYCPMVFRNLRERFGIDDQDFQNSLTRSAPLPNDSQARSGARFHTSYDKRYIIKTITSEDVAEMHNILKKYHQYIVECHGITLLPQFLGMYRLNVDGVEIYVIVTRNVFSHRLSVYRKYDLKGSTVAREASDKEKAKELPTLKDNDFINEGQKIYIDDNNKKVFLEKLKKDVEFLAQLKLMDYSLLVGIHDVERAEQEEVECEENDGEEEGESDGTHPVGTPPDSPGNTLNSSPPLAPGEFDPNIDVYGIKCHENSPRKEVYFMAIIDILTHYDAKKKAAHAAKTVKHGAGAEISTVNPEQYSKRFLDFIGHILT
#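 Quantitative HTS of the MLSMR library against PI5P4Kalpha with substrate. ATP added last at 5 microM final; room temperature, 60 minutes. Remaining ATP depleted, ADP converted and read as luminescence.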
# TCR act: T cell receptor activation; primary human leukocytes, anti-CD3, IL-2 HTRF, 48 h; Potency, µM (highest dose often 9.22 µM), inactives show top-dose activation of IL-2 secretion, most hits filed as activators; 330,000 tested, under 10 active; AID 504894; also: % of control where 0% means no effect
#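 Compounds are tested in HTS on primary human leukocytes co-incubated with a-CD3 beads for 48 hr. IL-2 output is measured by time-resolved FRET.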
# The depositor's hits bear a star; ? = inconclusive; / = no result given; [ ] = remark or other dose. Unless noted, calls follow the shape of the dose curve; as a rule, active = well fitted curve in the direction sought with a large enough effect; inconclusive = small, poorly fitted or top-dose-only effect, or another doubt; inactive = no such curve, though single readings can be large; an effect the other way counts as inactive or inconclusive.
SMILES,VDR inh,FEN1 inh,WRN inhibitor,PLK1 PBD inh,PI5P4Ka inh,TCR act
Cn1c(-c2ccc3nc(N)sc3c2)nc2cc(N)ccc21,7%,56µM*,?,-20%,-28,/
CCOc1ccc(C(=O)Nc2cc(C)ccn2)cc1,35µM*,3%,?,3µM*,?,0%
CC(C)C[C@H](NC(=O)[C@H]1O[C@@H]1C(=O)O)C(=O)NCCCCN=C(N)N,-1%,/,/,/,/,/
O=C(Nc1ccc(OC(F)F)cc1)c1nc(SCc2ccccc2F)ncc1Cl,/,-1%,/,/,/,/
O=C1CSc2ccc(S(=O)(=O)NCc3ccccc3Cl)cc2N1,7%,0%,-6%,-16%,-1,4%
CCC(C)C(NC(=O)C1CCC(C)CC1)C(=O)Nc1ccc(OC)cc1OC (configuration not stated),0%,3%,3%,3%,5,0%
O=C(CSC(=S)N1CCCC1)c1cc(Br)cc(Br)c1O,-20%,-15%,56µM*,?,-25,2%
O=S(=O)(NCCSc1nc2ccccc2o1)c1ccccc1,-18%,1%,-14%,8.4µM*,?,-8%
Cc1ccc(S(=O)(=O)c2nnn3c2nc(NCc2ccc4c(c2)OCO4)c2sccc23)cc1C,3%,3%,/,/,/,/
CSc1ccc(/C=C2\C(=N)N3N=C(CC(=O)N4CCOCC4)SC3=NC2=O)cc1,-3%,17%,-4%[57.1 µM],?,0,-12%
Cc1ccc2nc(CN3CCN(C(=O)Nc4ccc(C)c(F)c4)CC3)oc2c1,10%,4%,/,/,/,/
CCOC(=O)COc1ccc(/C=C2/C(=O)NN(c3ccc(F)cc3)C2=O)cc1OC,-22%,10%,-4%,27µM*,0,1%
COc1cccc(-n2nnnc2SCC(=O)Nc2ccc(OC)cc2OC)c1,2%,1%,1%,5%,-6,0%
COc1cccc2cc(-c3nc(Nc4cccc(C)c4)sc3C)c(=O)oc12,16%,-11%,/,/,/,/
Cc1c2cc[n+](CCN3CCCCC3)cc2c(C)c2c1[nH]c1ccc(O)cc12,20%,13µM*,28µM*,-12%,?,0%
O=C(CN1C(=O)CSc2ccc(S(=O)(=O)N3CCCCC3)cc21)NCc1cccnc1,16%,0%,6%,2%,-1,5%
O=C(C[N+]1(CC(O)c2ccccc2)CCOCC1)c1ccccc1 (configuration not stated),/,19%,/,/,/,/
CC(O)(c1ccccc1)c1nc(-c2ccccc2)cs1 (configuration not stated),/,/,-5%,-1%,-7,/
CCOC(=O)c1ccc(NS(=O)(=O)c2cc3c(cc2C)NC(=O)CO3)cc1,-11%,8%,0%,30µM*,-11,5%
O=C(O)/C(=C\c1ccc2ccccc2c1)c1cccc2ccccc12,-29%,11%,-5%,21µM*,3,3%
C[C@H](NC(=O)OC(C)(C)C)c1nnc(SCC(=O)c2ccc(Cl)cc2)o1,13%,-9%,-6%,-16%,0,3%
c1ccc(CNc2oc(-c3ccccc3)nc2-c2ccccc2)cc1,14µM*,/,/,/,/,/
COc1ccc(C(=O)Nc2ccc(-c3n[nH]c(=S)o3)cc2)cc1OC,?,9%,-9%,12µM*,-53*,15%
O=C(O)Cn1cc(C(=S)N2CCOCC2)c2ccccc21,?,0%,-9%,24µM*,/,24%
NC(=O)c1cc(S(=O)(=O)N2CCOCC2)ccc1Sc1ccccc1N,-18%,-3%,-10%,15µM*,4,0%
SMILES,VDR inh,FEN1 inh,WRN inhibitor,PLK1 PBD inh,PI5P4Ka inh,TCR act
COc1cc(/C=C/C(=O)c2ccc(Cl)s2)cc(OC)c1O,56µM*,?,-22%,-10%,/,3%
O=C(CN1C(=O)c2ccccc2C1=O)NCc1ccc(F)cc1,?,3%,-6%,7.5µM*,-19,/
C#CCOCCOCCOCCNc1nc(N2CCN(C(=O)CCCCCCCCCCNC(=O)[C@H]([C@@H](C)CC)n3cc(CCCCN=C(N)N)nn3)CC2)nc(N2CCN(C(=O)CCCCCCCCCCNC(=O)[C@@H]([C@H](C)O)n3cc(C)nn3)CC2)n1,84%,25µM*,56µM*,0%,-84*,-4%
CC(=O)N1c2ccc(S(=O)(=O)NCCc3cccc(C)c3)cc2CC1C (configuration not stated),1%,-1%,/,/,/,/
CC(=O)Nc1ccc(Sc2ncnc3scc(-c4ccccc4)c23)cc1,-18%,-14%,-24%,6.7µM*,5,0%[46.1 µM]
O=C(O)c1cnc2ccccc2n1,?,-5%,-17%,27µM*,/,2%
O=C(Nc1ccccc1C(=O)O)c1cccc(NS(=O)(=O)c2ccc(Br)cc2)c1,?,13%,-11%,42µM*,?,-1%
Cc1cc(=O)oc2cc(OCC(=O)Nc3c(C(C)C)cccc3C(C)C)ccc12,-11%,-11%,/,/,/,/
Nc1ncc(N=Nc2cc(C(=O)O)ccc2Cl)s1,?,?,-29%[11.6 µM],?,-54*,-1%
CCCCc1c(C)nc2ccc(Br)cc2c1SCCC#N,/,/,/,/,/,-21%[46.1 µM]
Cc1cc(C)c(S(=O)(=O)/N=C2\C=CC(=O)C(Cl)=C2)c(C)c1,-25%,-21%,-34%,28µM*,/,-2%
COc1ccc(OC)c(C(c2c(C)[nH][nH]c2=O)c2c(C)[nH][nH]c2=O)c1,?,-1%,0%,?,4,4%
COC(=O)[C@@H](NC(=O)O[C@@H]1C(=O)c2cc(Br)ccc2O[C@H]1c1ccc2c(c1)OCO2)C(C)C,-12%,/,/,/,/,/
CCOc1cc(-c2sc(Nc3ccccc3)n[n+]2-c2ccc(F)cc2)ccc1OC,1%,-2%,-8%,24µM*,-2,13%
COc1cc(NC(=S)Nc2cccnc2)cc(OC)c1,-10%,-14%,-5%,24µM*,-13,5%[46.1 µM]
Nc1ncnc2n[nH]c(Nc3ccc(F)cc3)c12,4%,/,/,/,/,/
Cc1cc(C)cc(N(C(=O)CNC(=O)c2ccco2)C(C(=O)NC2CCCC2)c2ccncc2)c1 (configuration not stated),?,0%,9%,30µM*,2,-1%
Cc1ccc(CNC(=O)c2cccn2-c2nnc(N3CCCCC3)s2)cc1,15%,-2%,/,/,/,/
CCOc1ccccc1N1CCN(C/C=C/c2ccc(N(C)C)cc2)CC1,1%,-13%,0%,0%,-5,-4%
Cc1ccc(NC(=O)C(=O)NCC(c2cccnc2)N2CCc3ccccc3C2)cc1 (configuration not stated),6%,-6%,/,/,/,/
O=C(c1ccc2nc(-c3ccco3)c(-c3ccco3)nc2c1)N1CCN(c2ccccc2)CC1,0%,-4%,-22%,-11%,/,1%
COc1ccccc1C(=O)n1nc(-c2ccco2)nc1SC,-9%,-15%,-2%,11µM*,-4,-2%
